PAFAH1B2 FP inh – PAFAH1B2 (human) inhibition. P68402. inhibition, % at 3.39 µM. recombinant PAFAH1B2, FP-rhodamine activity probe, fluorescence polarization. actives 1.2% (n = 340,000);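 active = inhibition above the mean of all tested compounds plus 3 SD, cut at about 24% in these data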;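 also: 0% = enzyme with DMSO and 100% = wells lacking PAFAH1B2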
Target sequence (P68402 whole entry, looked up): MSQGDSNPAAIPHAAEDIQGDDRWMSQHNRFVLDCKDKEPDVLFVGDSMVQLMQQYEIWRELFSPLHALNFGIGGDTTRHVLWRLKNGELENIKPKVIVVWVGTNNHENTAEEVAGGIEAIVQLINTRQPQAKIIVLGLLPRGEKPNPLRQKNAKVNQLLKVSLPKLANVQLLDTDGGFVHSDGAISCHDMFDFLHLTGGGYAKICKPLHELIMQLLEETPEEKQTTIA
PAFAH2 FP inh – PAFAH2 (human) inhibition; inhibition, % at 3.39 µM; actives 0.99% (n = 340,000); recombinant PAFAH2, FP-rhodamine activity probe, fluorescence polarization; Q99487;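 active = inhibition above the mean over all tested compounds plus 3 SD, cut at about 30% in these data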;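 also: inhibitors block probe labeling of enzyme so polarization drops; 0% = enzyme with DMSO and 100% = wells lacking PAFAH2 protein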
LYPLA1 inh – counter-screen for PME1 inhibitors: inhibitors of human LYPLA1. actives 0.16% (n = 320,000). AID 2174. O75608. recombinant LYPLA1, FP-Rh probe fluorescence polarization. inhibition, % at 5.9 µM;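 active = inhibition above the mean of all tested compounds plus 3 SD, set per campaign, cut at about 14% in these data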;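 also: inhibitors block serine hydrolase probe labeling of LYPLA1 so polarization falls; 0% = enzyme with DMSO and 100% = wells lacking LYPLA1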
PAFAH1B3 inh – inhibitors of human PAFAH1B3; Q15102; recombinant PAFAH1B3, FP-rhodamine probe, fluorescence polarization; inhibition, % at 3.39 µM; actives 0.28% (n = 340,000); AID 492972;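 active = inhibition above the screen-wide average of all tested compounds plus 3 SD, cut at about 25% in these data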;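 also: 0% = enzyme with DMSO only and 100% = wells lacking PAFAH1B3 protein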
Target sequence (Q15102 whole entry, looked up): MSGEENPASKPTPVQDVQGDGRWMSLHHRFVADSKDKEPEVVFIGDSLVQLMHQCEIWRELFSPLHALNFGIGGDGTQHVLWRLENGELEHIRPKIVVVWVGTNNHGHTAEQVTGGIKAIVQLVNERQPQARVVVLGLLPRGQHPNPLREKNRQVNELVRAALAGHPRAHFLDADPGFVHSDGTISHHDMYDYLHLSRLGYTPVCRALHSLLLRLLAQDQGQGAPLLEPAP
pPAFAH inh – inhibitors of human plasma PAF acetylhydrolase (pPAFAH); inhibition, % at 3.39 µM; actives 1.5% (n = 330,000); Q13093; recombinant pPAFAH, FP-rhodamine probe fluorescence polarization;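 active = inhibition above the mean inhibition across the screen plus 3 SD, cut at about 25% in these data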;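 also: inhibitors block binding of the rhodamine activity-based probe so polarization drops; 0% = enzyme with DMSO and 100% = wells lacking pPAFAH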
LYPLA2 counter – blocks human lysophospholipase 2, a PME1 counter-screen | recombinant LYPLA2, FP-Rh probe fluorescence polarization | inhibition, % at 5.9 µM | actives 0.38% (n = 320,000) | AID 2177;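 active = inhibition above the screen-wide mean plus 3 SD, limit set per campaign, cut at about 26% in these data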;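 also: 0% = LYPLA2 with DMSO and 100% = wells lacking LYPLA2 enzyme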
The depositor's hits bear a star; . = no result shown. Hits are enriched below; roughly 2.9% of the tested compounds scored in any of these assays.

SMILES	PAFAH1B2 FP inh	PAFAH2 FP inh	LYPLA1 inh	PAFAH1B3 inh	pPAFAH inh	LYPLA2 counter
COc1ccc(S(=O)(=O)N2CCCCCC2)cc1NC(=O)Cc1n[nH]c(=O)c2ccccc12	4	6	.	-2	.	.
COc1cc(/C=N/NS(=O)(=O)c2ccc(C(C)(C)C)cc2)cc([N+](=O)[O-])c1O	33*	16	-1	15	2	1
O=C(COC(=O)CCOc1ccccc1)Nc1ccc(Cl)cn1	5	11	-4	2	22	-1
COc1ccc(OC)c(S(=O)(=O)NC(C)CCc2ccccc2)c1 (stereo unspecified)	17	2	-4	2	6	0
CCC1CCC/C1=N\NC(=O)c1cc(C)[nH]n1 (stereo unspecified)	3	6	-2	12	34*	-3
CCOC(=O)c1c(O)c2cccc3c2n(c1=O)CC3	3	1	-2	-1	0	-4
O=C(O)c1ccccc1NC(=O)C1C2C=CC(C2)C1C(=O)O (stereo unspecified)	5	3	-4	6	3	-5
O=C(NN=C1CCCC1)c1ccccc1O	3	3	-2	10	14	3
NC(=O)c1ccc(N=Cc2ccc([N+](=O)[O-])s2)cc1	8	60*	-3	13	14	-2
Cc1ccc(S(=O)(=O)N(C)CC(=O)O/N=C(\N)c2cccc([N+](=O)[O-])c2)cc1	4	-7	1	4	6	22
Cc1cccn2c(=O)c(C=NCc3ccco3)c(Nc3ccc(SC(F)F)cc3)nc12	2	-5	-2	-1	34*	3
Cn1c(CCNC(=O)c2ccco2)nc2cc(NS(=O)(=O)c3ccc(Cl)cc3)ccc21	25*	5	2	9	3	-3
CC1CCN(S(=O)(=O)c2ccc3[nH]c(=O)c(=O)[nH]c3c2)CC1	60*	-8	0	3	2	5
Cc1ccc(SC(C)c2nc(-c3cccnc3)no2)cc1 (stereo unspecified)	27*	0	3	8	-2	4
CCOC(=O)c1ccc2c(c1)C1C=CCC1C(C(=O)O)N2 (stereo unspecified)	.	.	-8	.	83*	4
COc1ccc(CC(=O)OCc2csc(CC(=O)Nc3ccc(C)cc3)n2)cc1	-3	10	.	13	27*	.
CCCCC(O)(c1ccc(OC)cc1)C(CN1CCOCC1)c1ccccc1 (stereo unspecified)	24*	-4	-1	9	-3	2
Cc1cccc(N/N=C(\C#N)S(=O)(=O)C(C)(C)C)c1	7	-2	1	3	12	-4
O=C(Cc1ccc(Cl)cc1)NCC(=O)N1CCN(c2ccccc2)CC1	9	17	4	10	9	3
Clc1ccccc1OCCCCn1ccnc1	1	8	-7	-2	-3	-11
Cc1cnc(C(=O)OCC(=O)c2ccc(C3CCCCC3)cc2)cn1	-3	-3	2	8	4	20
O=C(OCc1cc(=O)n2c(n1)sc1ccccc12)c1cccc(O)c1	-7	-7	-8	1	3	-6
CC(=O)c1cc(C)c(OCc2cn(CC(=O)c3ccc(O)cc3)nn2)c(C)c1	5	1	.	4	.	.
O=C(CS(=O)(=O)c1cn(Cc2ccc(Cl)cc2)c2ccccc12)N1CCCCC1	28*	-2	12	-8	0	6
Clc1ccccc1/C=C/c1ccnc2ccccc12	3	-1	-10	5	31*	-10
SMILES	PAFAH1B2 FP inh	PAFAH2 FP inh	LYPLA1 inh	PAFAH1B3 inh	pPAFAH inh	LYPLA2 counter
CC1CCCN(C(=O)C(C)Nc2cc(Cl)ccc2N2CCOCC2)C1 (stereo unspecified)	-2	1	-1	1	6	2
CCN(c1ccccc1)S(=O)(=O)c1ccc(OC)c(OC)c1	9	-4	-3	0	2	-3
C=CCSc1nc(=O)n2ccc(C)cc2n1	-3	15	1	3	27*	-4
c1ccc(CNc2nc(CN3CCOCC3)nc3scc(-c4ccccc4)c23)cc1	4	0	-3	1	34*	5
CC(Sc1ccc(Cl)cc1)C(=O)NNC(=O)c1ccccc1O (stereo unspecified)	28*	25	-1	2	10	8
Nc1ccc(C(=O)O)cc1	5	-3	4	3	4	6
O=c1c2cc(Br)ccc2[nH]c(=S)n1Cc1ccccc1	8	1	-6	10	26*	-4
CCN(C1CCCCC1)S(=O)(=O)c1ccc(S(=O)(=O)NCCc2ccncc2)cc1	25*	7	0	11	10	3
O=C(/C=C/c1ccco1)OCc1nnc(-c2ccc(Cl)cc2)o1	1	67*	-1	8	28*	0
CCCc1ccc(OCc2ccc(C(=O)N3CCSCC3)o2)cc1	1	-4	-1	9	25*	10
CCOc1ccc(CN(C)C(=O)NNC(=O)c2ccc(C)cc2)cc1OC	3	-3	1	5	-1	4
O=C(COC(=O)CCC1CCCC1)Nc1ccc(Cl)cc1F	7	24	0	7	27*	-13
COc1ccc(NC(=O)CN(C)C(=O)c2cccc(S(=O)(=O)Nc3ccc(OC)cc3)c2)cc1	-1	5	-3	1	32*	-5
Cc1oc2c(O)c(O)ccc2c(=O)c1-c1ccc(Cl)cc1	5	23	-3	22	30*	0
Nc1ccc(Cl)c[n+]1Cc1cccc2cccnc12	4	0	-1	6	2	1
Nc1c(N2CCOCC2)cc(Cl)c2nonc12	-2	-2	-1	1	5	4
Cc1ccc(SCC(=O)OC(C)C(=O)NCc2ccccc2)cc1C (stereo unspecified)	6	3	3	3	34*	2
COc1cc(/C=N/N=C2/NC(=O)C(CC(=O)O)S2)ccc1OCc1ccc(Cl)cc1 (stereo unspecified)	16	10	-3	6	14	1
Cc1cccc(C)c1NC(=O)C/C(N)=N/O	-2	-2	-1	3	2	-6
Cc1noc(C)c1C(=O)Nc1ccccc1-c1ccccc1	4	-1	-4	-3	6	-5
N#Cc1ccsc1NC(=O)CSc1nnnn1-c1ccc(O)cc1	1	1	-10	3	26*	-12

Screening results: PubChem, The Scripps Research Institute Molecular Screening Center
